Screening data from PubChem.
Compounds with a hit are over-represented: about 12% of the library has one in this group of screens.
Pf growth 96h = P. falciparum growth inhibition at 96 hours; P. falciparum luciferase reporter growth, 96 h; Potency, µM (highest dose often 28.7 µM), usual class: inhibitors; hit rate 6.9% among 320,000; AID 504834
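P. falciparum expressing integrated firefly luciferase grown in erythrocytes (2% hematocrit, 0.05% parasitemia final) with compounds for 96 hours at 37 C, 5% CO2. Growth inhibition read as loss of luminescence after adding luciferase detection reagent.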
SARS PLpro yeast = blocks SARS-CoV papain-like protease in a yeast assay; AID 485353; hit rate 0.19% among 330,000; S. cerevisiae expressing SARS-CoV PLpro, growth rescue; Potency, µM (doses to about 32.9 µM), hits mostly activators; calls by dose curve; further: nearly all actives have a fitted effect of over 55% in size
Sm TGR block = blocks Schistosoma mansoni thioredoxin glutathione reductase | hit rate 3% among 360,000 | Potency, µM (top dose mostly 114 µM), actives largely listed as inhibitors | Q962Y6 | AID 485364 | purified TGR, DTNB reduction, TNB absorbance 405 nm; further: nearly all actives have a fitted effect of over 60% in size
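TGR 20 nM + NADPH 100 uM (dispensed conc.), cpd preinc 15 min RT; start with NADPH (500 uM addition) then DTNB (15 mM addition). Kinetic TNB absorbance, 405 nm filter. Four-parameter Hill fit across titration.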
Pf growth 48h = inhibits P. falciparum growth in the first generation, 48 h. P. falciparum luciferase growth in erythrocytes, 48 h. Potency, µM (series often up to 28.7 µM), actives largely listed as inhibitors. hit rate 5.9% among 310,000
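A one-generation exposure of luciferase-tagged malaria parasites in RPMI 1640/Albumax erythrocyte culture, 37 C and 5% CO2. Inhibition is inferred from decreased luminescence after adding detection reagent.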
Each line names hits and unclear results; the compound was inactive in the other large screens. Unless noted, the call rests on the fitted dose curve; in most records, active means well fitted curve in the direction sought with a large enough effect; inconclusive means small, poorly fitted or top-dose-only effect, or another doubt; inactive means no such curve, though single readings can be large; an effect the other way counts as inactive or inconclusive.

Cc1cc(C(=O)C(C)OC(=O)c2ccc(NC(=O)CC#N)cc2)c(C)n1-c1ccc(OC(F)F)cc1 (configuration not stated)	Pf growth 96h inconclusive, Pf growth 48h 5.86µM
Cc1ccc(Cl)cc1N1CCN(C(c2cccnc2)c2nnnn2C2CCCCC2)CC1 (configuration not stated)	Pf growth 48h inconclusive
CCOc1ccc(CNC(=O)CN2N=C(c3ccccc3)CCC2=O)cc1OC	none (no result: Pf growth 96h, SARS PLpro yeast, Pf growth 48h)
CC(=O)c1ccc(S(=O)(=O)NCCC(=O)NC2CCN(Cc3ccccc3)CC2)cc1	none (no result: Pf growth 96h, Sm TGR block, Pf growth 48h)
CC1CCN(S(=O)(=O)c2ccc(NC(=O)Cc3ccc(S(=O)(=O)N4CCOCC4)s3)cc2)CC1	Pf growth 96h inconclusive, Sm TGR block 79.4µM
CN1C(=O)/C(=C/c2cccc([N+](=O)[O-])c2)C(=O)N1c1ccccc1	Pf growth 96h inconclusive, Sm TGR block 25µM
CCOc1ccccc1NC(=O)c1ccc2ccccc2c1	Pf growth 96h 12µM
COC(=O)c1ccccc1NC(=O)c1noc2c1CCCC2	Pf growth 96h 9.3µM
CCCCCN1C2=NCCN2c2ccccc21	Pf growth 96h 8.3µM, Pf growth 48h inconclusive
COc1ccc(CC(=O)Nc2cccc(C(=O)NN3C(=O)c4ccccc4C3=O)c2C)cc1	none
C=C[C@@H]1c2ccccc2N(S(=O)(=O)c2ccc(C)cc2)[C@H](c2ccccc2C(F)(F)F)C1(C#N)C#N	Pf growth 96h inconclusive, Pf growth 48h inconclusive
Cn1c(=O)c2c(nc(OCc3ccccc3)n2C)n(C)c1=O	none (no result: Pf growth 48h)
CCC(Sc1nc2ccccc2c2nc(CCc3c(C)n[nH]c3C)nn12)C(=O)Nc1ccc(F)cc1 (configuration not stated)	none (no result: Pf growth 96h, SARS PLpro yeast, Pf growth 48h)
COc1ccc2nc(NC(=O)CCc3ccc(OC)c(OC)c3)sc2c1	Pf growth 96h 11.7µM, Pf growth 48h inconclusive
COc1cc(OC)cc(C(=O)N2CCN(C(=O)c3ccc(OC)c(OC)c3)CC2)c1	Pf growth 96h inconclusive
CC(C)c1cc(NCCOCCO)n2c(nc3ccccc32)c1C#N	Pf growth 48h inconclusive
CNS(=O)(=O)c1cc(-c2nn3c(C)nnc3c3ccccc23)ccc1C	none (no result: Pf growth 96h, SARS PLpro yeast, Pf growth 48h)
CCCN(CCC)CC(O)COc1ccc2c(c1)OCO2 (configuration not stated)	Pf growth 96h inconclusive
Cc1cc(C(=O)Nc2ccc(Cl)cc2)c(C)n1-c1ccccc1	Sm TGR block 50µM, Pf growth 48h inconclusive
CN(CCOC(=O)/C=C/c1ccco1)Cc1ccccc1	Sm TGR block 2.5µM
Cc1ccc(CN2CCN(Cc3nc4ccccc4nc3C)CC2CCO)cc1 (configuration not stated)	Pf growth 96h inconclusive, Sm TGR block 31.6µM, Pf growth 48h inconclusive
COCCNC(=S)Nc1ccc2nc(N3CCOCC3)cc(C)c2c1	Sm TGR block 45µM
COc1ccc(C2=NOC(CNC(=S)N3CCOCC3)C2)cc1 (configuration not stated)	none
CCCn1nc(C(=O)N2CCc3ccccc32)c2ccccc2c1=O	Pf growth 96h inconclusive, Pf growth 48h inconclusive
CCCc1nc2ccccc2c(C(=O)OCC(=O)Nc2cccc(S(=O)(=O)N3CCOCC3)c2)c1CC	Pf growth 96h 7.4µM, Pf growth 48h inconclusive
O=C(c1cn(Cc2ccccc2)nc1-c1ccc(Cl)cc1)N1CCN(c2ccccn2)CC1	Pf growth 96h 9.28µM, Pf growth 48h 13.1µM
CN(C)c1ccc(NC(=O)Nc2csc3ccccc23)cc1	Pf growth 96h 5.22µM, Sm TGR block inconclusive, Pf growth 48h inconclusive
C[C@@H]1O[C@@H](OCCC(=O)O)[C@H](O)C[C@H]1O	none (no result: Pf growth 96h, Sm TGR block, Pf growth 48h)
CCOC(=O)c1cc(C)sc1NC(=O)CSc1nnnn1C	Pf growth 96h 1.65µM
O=C(Cc1ccc2ccccc2c1)Nc1ccccc1Br	Pf growth 96h 3.3µM, Pf growth 48h inconclusive
CCOC(=O)c1cnc2c(C(F)(F)F)cccc2c1NCCCN1CCOCC1	Pf growth 48h 5.22µM
Cc1ccc(C(=O)O)cc1-n1c(C)ccc1-c1ccccc1	Sm TGR block 31.6µM (no result: Pf growth 96h, SARS PLpro yeast, Pf growth 48h)
Cc1ccc(-n2nnnc2SCC(=O)NC2CC2)cc1C	Pf growth 48h inconclusive
CCCNC(=O)c1ccc(S(=O)(=O)c2ccc(OC)cc2)c([N+](=O)[O-])c1	Sm TGR block 2.2µM, Pf growth 48h 12µM
CCCCNC(=O)COC(=O)c1c2c(nc3ccccc13)CCC2	Pf growth 96h inconclusive, Pf growth 48h inconclusive
Cc1ccc(N2C(=O)C3C4C=CC(CNC(=S)N5CCN(c6cccc(C)c6)C(C)C5)(O4)C3C2=O)cc1 (configuration not stated)	Sm TGR block 3.16µM
O=C(c1ccccc1F)N1c2nc(-c3ccco3)nn2C2(CCCCC2)[C@@H]2CCCC[C@@H]21	Sm TGR block 10µM (no result: Pf growth 96h, SARS PLpro yeast, Pf growth 48h)
O=S(=O)(c1ccc(Cl)nc1)N1CCCCC1	none
CCC(=O)N1CCc2cc(S(=O)(=O)CCC(=O)N3CCN(c4ccccc4Cl)CC3)ccc21	none (no result: Pf growth 96h, SARS PLpro yeast, Pf growth 48h)
CC(=O)Nc1ccc(N(C(=O)Cc2c[nH]c3ccccc23)C(C(=O)NC2CCCCC2)c2ccco2)cc1 (configuration not stated)	Pf growth 48h inconclusive
CC[C@H](CO)NCCN[C@@H](CC)CO	none (no result: SARS PLpro yeast, Sm TGR block)
COCCNC(=S)Nc1ccc2nc(N3CCCC3)cc(C)c2c1	Pf growth 96h inconclusive, Sm TGR block 45µM, Pf growth 48h inconclusive
C=C(C(=O)c1ccccc1)C(C)C(=C)C(=O)c1ccccc1	Pf growth 96h 10µM, Pf growth 48h inconclusive
Cc1ccc(NC(=O)/C(=C/c2cccc([N+](=O)[O-])c2)NC(=O)C2CCCCC2)cc1	Pf growth 48h inconclusive (no result: Pf growth 96h)
O=C(Nc1ccc(-c2nc3ccccc3o2)cc1)c1cc(-n2cnnc2)ccc1Cl	Pf growth 96h 15µM, Pf growth 48h 12µM
CCOC(=O)c1cnc(-c2ccccc2)nc1N1CCOCC1	Pf growth 48h inconclusive
CCOC(=O)[C@H]1[C@H]2COc3ccc(Cl)cc3[C@@H]2N2C(=O)c3ccc(F)cc3NC(=O)[C@@]12C	Pf growth 96h inconclusive, Pf growth 48h 11.7µM
COc1cccc(CN(C)C(=O)CCNC(=O)c2ccc(Br)cc2)c1	Pf growth 48h inconclusive
CC(=O)c1ccc(N2CCN(C(=O)CCS(=O)(=O)c3ccc4c(c3)CCN4C(C)=O)CC2)cc1	Pf growth 96h inconclusive, Pf growth 48h 13µM
CCN(Cc1ccc(OC)c(F)c1)C(=O)CCl	Pf growth 96h inconclusive, Sm TGR block 11µM, Pf growth 48h inconclusive
CC(C)(C)c1csc(SCC(=O)Nc2ccc(Cl)cn2)n1	Pf growth 96h inconclusive, Pf growth 48h 11.7µM
CN(CCC1CCOCC1)C(=O)C1CCC(=O)N(CCc2ccccc2)C1 (configuration not stated)	none
COc1ccc(C(=O)Nc2ccccc2C(=O)NC(Cc2ccc(O)cc2)C(=O)NNC(=O)c2ccncc2)cc1 (configuration not stated)	Pf growth 48h 11.7µM
Cc1ccc(CN(C(=O)c2csnn2)C(C(=O)NC2CCCC2)c2ccc(C)o2)cc1 (configuration not stated)	Pf growth 48h 15µM
Cc1cc2nc(-c3ccc(SCC(=O)N4CCOCC4)nc3)[nH]c2cc1C	none
Cc1ccc(OCC(=O)Nc2ccc3c(c2)nc(CCNC(=O)c2ccco2)n3C)cc1	none (no result: Pf growth 96h, SARS PLpro yeast, Pf growth 48h)
CC(C)(C)C1C/C(=C/c2ccccn2)C(=O)/C(=C/c2ccccn2)C1 (configuration not stated)	Sm TGR block 17.8µM, Pf growth 48h 2.08µM
COc1ccc([C@]23Cc4cc(C#N)ccc4C(O2)C2=C(CC4(CCCCC4)OC2=O)O3)cc1	Pf growth 96h 0.757µM, Sm TGR block inconclusive, Pf growth 48h inconclusive
CCOC(=O)[C@H]1[C@H]2COc3ccccc3[C@@H]2N2C(=O)c3cc(Cl)ccc3NC(=O)[C@@]12C	Pf growth 96h 11.7µM, Pf growth 48h 10.4µM
O=S(=O)(NCC1OCCc2ccccc21)c1ccc(S(=O)(=O)N2CCOCC2)cc1 (configuration not stated)	none
O=C1c2cnccc2CN1Cc1ccccc1	Pf growth 96h 3.3µM
